Values joined by “and” are separate entries in the source; they are usually repeats but may differ in a detail not shown here. Equal values may be shown once. About 2,000 (36%) of roughly 5,500 compounds were called active. Another 18% or so got no clear call; they are omitted. Cut-off read from the data, not from the text of the source: active = normalized growth mostly below about 0.91 (no sharp cut-off); inconclusive = no clear call, values can overlap the other calls; inactive = mostly above about 0.92. The list shows a part of the results.
Assay: chemical genetic growth profiling, strain panel (AID 1159580);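 note: tested at 20 µM; growth read once vehicle control cultures reached saturation at 30 °C; 1 = growth at the plate median or of vehicle wells; lower values mean less growth of the strain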
Settings: S. cerevisiae deletion strains, growth OD

Measured: normalized growth

CN(C)CC/C=C1/c2ccccc2COc2ccccc21
inactive: locus YAL021C, strain ccr4, hits give low values 0.99 | locus YAL026C, strain drs2, hits give low values 1.03 | locus YAL030W, strain snc1, hits give low values 1.02 | locus YBL061C, strain skt5, hits give low values 1.02 | locus YBR009C, strain hhf1, hits give low values 1.01 | locus YBR021W, strain FUR4, hits give low values 0.991 | locus YBR023C, strain chs3, hits give low values 1.03 | locus YBR171W, strain sec66, hits give low values 1.05 | locus YBR229C, strain ROT2, hits give low values 1 | locus YBR231C, strain swc5, hits give low values 1.04 | locus YBR279W, strain paf1, hits give low values 1.01 | locus YCL011C, strain gbp2, hits give low values 1.03 | locus YCL016C, strain dcc1, hits give low values 1.02 | locus YCL029C, strain bik1, hits give low values 1.02 | locus YCL069W, strain vba3, hits give low values 1.03 | locus YCR088W, strain abp1, hits give low values 1.03 | locus YDL005C, strain med2, hits give low values 1.05 | locus YDL035C, strain GPR1, hits give low values 1.03 | locus YDL040C, strain nat1, hits give low values 1.02 | locus YDL074C, strain BRE1, hits give low values 1.01 | locus YDL101C, strain DUN1, hits give low values 1.02 | locus YDL134C, strain PPH21, hits give low values 1.01 | locus YDL185W, strain tfp1, hits give low values 1.03 | locus YDL192W, strain arf1, hits give low values 1.03 | locus YDR001C, strain nth1, hits give low values 1.01 | locus YDR069C, strain doa4, hits give low values 1.02 | locus YDR101C, strain arx1, hits give low values 0.992 | locus YDR137W, strain rgp1, hits give low values 1.14 | locus YDR159W, strain sac3, hits give low values 1.05 | locus YDR162C, strain NBP2, hits give low values 1.02 | locus YDR195W, strain ref2 1.05 | locus YDR297W, strain sur2, hits give low values 1.03 | locus YDR318W, strain mcm21, hits give low values 1.02 | locus YDR334W, strain swr1, hits give low values 1.02 | locus YDR335W, strain msn5, hits give low values 1.02 | locus YDR388W, hits give low values 1.03 | locus YDR392W, strain spt3, hits give low values 0.987 | locus YDR502C, strain sam2, hits give low values 1.02 | locus YEL003W, strain gim4, hits give low values 1.03 | locus YEL037C, strain rad23, hits give low values 1.02 | locus YEL061C, strain CIN8 (second series), hits give low values 1.02 | locus YEL061C, strain CIN8, hits give low values 1.01 | locus YER015W, strain faa2, hits give low values 0.977 | locus YER016W, strain bim1, hits give low values 1.01 | locus YER110C, hits give low values 1.02 | locus YER111C, strain swi4, hits give low values 1.03 | locus YER155C, strain BEM2 (second series), hits give low values 1.01 | locus YER155C, strain BEM2, hits give low values 1.01 | locus YER167W, strain BCK2, hits give low values 1.01 | locus YFR010W, strain ubp6, hits give low values 1.02 | locus YGL078C, strain dbp3, hits give low values 1.01 | locus YGL086W, strain mad1, hits give low values 1 | locus YGL167C, strain pmr1, hits give low values 1.03 | locus YGL173C, strain kem1, hits give low values 1.03 | locus YGL227W, strain vid30, hits give low values 1.01 | locus YGL240W, strain doc1, hits give low values 1 | locus YGL248W, strain PDE1, hits give low values 1 | locus YGL253W, strain hxk2, hits give low values 1.02 | locus YGR078C, strain PAC10, hits give low values 1.01 | locus YGR135W, strain pre9, hits give low values 1.03 | locus YGR229C, strain SMI1, hits give low values 1.02 | locus YGR252W, strain gcn5, hits give low values 0.972 | locus YHR013C, strain ard1, hits give low values 0.983 | locus YHR027C, strain rpn1, hits give low values 0.983 | locus YHR030C, strain SLT2, hits give low values 1.02 and 1.03 | locus YHR079C, strain IRE1 (second series), hits give low values 1.03 | locus YHR079C, strain IRE1, hits give low values 1.06 | locus YHR094C, strain hxt1, hits give low values 1.01 | locus YHR129C, strain ARP1, hits give low values 1.01 | locus YHR142W, strain chs7, hits give low values 1.02 | locus YHR200W, strain rpn10, hits give low values 1.04 | locus YIL066C, strain RNR3, hits give low values 1.02 | locus YIL073C, strain SPO22, hits give low values 1.11 | locus YIL125W, strain kgd1, hits give low values 1.01 | locus YIR030C, strain dcg1, hits give low values 1.01 | locus YJL092W, strain hpr5, hits give low values 1.03 | locus YJL095W, strain BCK1 (second series), hits give low values 1.03 | locus YJL095W, strain BCK1, hits give low values 0.992 and 1.03 | locus YJL115W, strain asf1, hits give low values 1.03 | locus YJL129C, strain trk1, hits give low values 1.06 | locus YJL134W, strain LCB3, hits give low values 1.01 | locus YJL154C, strain vps35, hits give low values 1.02 | locus YJL164C, strain tpk1, hits give low values 1.02 | locus YJL166W, strain qcr8, hits give low values 1.01 | locus YJL168C, strain set2, hits give low values 1.01 | locus YJL187C, strain SWE1 (second series), hits give low values 1.01 | locus YJR043C, strain POL32, hits give low values 1.01 | locus YJR066W, strain TOR1, hits give low values 0.931 | locus YKL009W, strain mrt4, hits give low values 1.03
